VDR inhibitor – Inhibitors of the vitamin D receptor (VDR): qHTS; Potency, µM, actives largely listed as inhibitors; VDR-SRC2-3 peptide fluorescence polarization, 2 h; Vitamin D3 receptor (Homo sapiens), P11473; actives 0.93% (n = 400,000)
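Two reagent solutions held at 4 deg C in the dark were dispensed, compounds pinned at 23 nl, and the mixture incubated 2 h at room temperature. Read-out: fluorescence polarization of VDR–SRC2-3 peptide binding.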
GCN5L2 inh – qHTS Assay for Inhibitors of GCN5L2; Potency, µM (highest dose often 58.9 µM), most hits filed as inhibitors; GCN5L2 HAT assay, ThioGlo1 CoA-SH fluorescence; Histone acetyltransferase KAT2A (Homo sapiens), Q92830; actives 0.21% (n = 390,000)
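Compounds, pin-transferred from DMSO stocks, meet 20nM GCN5L2 for 15 min before the reaction begins with H3(1-25) peptide (75uM) and acetyl-CoA (70uM). Thiol-reactive ThioGlo1 reports CoA release over 20 min at room temperature.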
rTrxR1 inhibitor – qHTS Assay for Inhibitors of Mammalian Selenoprotein Thioredoxin Reductase 1 (TrxR1): qHTS. recombinant rTrxR1, NADPH fluorescence consumption, selenite substrate. Thioredoxin reductase 1, cytoplasmic (Rattus norvegicus), O89049. Potency, µM (doses to about 114 µM), usual class: inhibitors. actives 1% (n = 390,000). AID 588453, 2011; note: nearly all actives have a fitted effect of over 65% in size
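Rat TrxR1 (90 nM in the dispensed reagent) was pre-reduced with 400 uM NADPH for 5 min at room temperature, then incubated with compound for 15 min. After 400 uM selenite was added, NADPH fluorescence (Ex 340/Em 450 nm) was followed for 8 min.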
GLS inhibitor – qHTS for Inhibitors of Glutaminase (GLS); GLS enzymatic activity, qHTS titration; Potency, µM (series often up to 45.5 µM), usual class: inhibitors; actives 0.21% (n = 410,000)
Target sequence (O94925 whole entry, looked up): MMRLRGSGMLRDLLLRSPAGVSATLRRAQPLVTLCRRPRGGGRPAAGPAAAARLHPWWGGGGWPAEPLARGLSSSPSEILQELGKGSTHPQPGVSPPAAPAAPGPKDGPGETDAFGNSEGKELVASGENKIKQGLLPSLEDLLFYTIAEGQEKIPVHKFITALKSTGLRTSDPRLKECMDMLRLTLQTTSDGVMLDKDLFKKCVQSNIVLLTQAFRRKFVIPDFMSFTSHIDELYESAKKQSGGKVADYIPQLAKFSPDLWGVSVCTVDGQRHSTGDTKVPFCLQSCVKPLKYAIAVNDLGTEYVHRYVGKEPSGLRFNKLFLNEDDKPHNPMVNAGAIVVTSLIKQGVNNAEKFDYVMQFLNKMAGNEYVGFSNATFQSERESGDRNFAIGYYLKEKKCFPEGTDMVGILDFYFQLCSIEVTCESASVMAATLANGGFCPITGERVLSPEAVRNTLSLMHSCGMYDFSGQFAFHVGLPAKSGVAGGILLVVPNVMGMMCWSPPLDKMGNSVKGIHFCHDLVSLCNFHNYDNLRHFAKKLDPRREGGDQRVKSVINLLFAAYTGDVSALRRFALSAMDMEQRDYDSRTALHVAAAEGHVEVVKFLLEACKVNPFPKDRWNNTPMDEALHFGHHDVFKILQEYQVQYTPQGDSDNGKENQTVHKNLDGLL
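hKGA in 45 mM KH2PO4 pH 8.2, 0.02% Tween-20 with pin-transferred compounds; 1 mM L-glutamine (stock) plus glutamate oxidase/HRP/Amplex Red coupling added. Fluorescence read initially and after 30 min at RT.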
TrxR1 substrate – qHTS Assay for Substrates of Mammalian Selenoprotein Thioredoxin Reductase 1 (TrxR1): qHTS; Thioredoxin reductase 1, cytoplasmic (Rattus norvegicus), O89049; purified TrxR1 substrate turnover, NADPH consumption readout; Potency, µM (doses to about 114 µM); actives 0.01% (n = 390,000); note: nearly all actives have a fitted effect of over 50% in size
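Rat TrxR1, dispensed at 90 nM, was prereduced with 400 uM NADPH (final) for 5 min at ~22 deg C, then incubated with compound 15 min before 400 uM selenite. A first-read NADPH fluorescence drop versus no-compound background flagged substrates.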
Sfp inh – qHTS Assay for Inhibitors of Bacillus subtilis Sfp phosphopantetheinyl transferase (PPTase) | 4'-phosphopantetheinyl transferase ffp (Bacillus subtilis), Q9F4F7 | AID 1490, 2009 | Potency, µM, hits mostly inhibitors | Biochemical Sfp PPTase activity, qHTS | actives 3.5% (n = 310,000);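 note: the enzyme is Sfp with the accession as filed and its product quenches rhodamine fluorescence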
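Reaction rates are the 30-min fluorescence difference (ex 525, em 598 nm) in wells containing 15 nM Sfp, 5 uM rhodamine-CoA and 12.5 uM BHQ-2-YbbR at pH 7.6 with 10 mM MgCl2.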
Hits are given with their value; n = inactive; u = inconclusive; x = not tested or not shown; ! = not confirmed by another sample. Shown are actives, neighbours in structure and some others; about 3.8% of the full set was active somewhere. Calls come from the whole dose curve; as a rule, active = well fitted curve in the direction sought with a large enough effect; inconclusive = small, poorly fitted or top-dose-only effect, or another doubt; inactive = no such curve, though single readings can be large; an effect the other way counts as inactive or inconclusive.

SMILES | VDR inhibitor | GCN5L2 inh | rTrxR1 inhibitor | GLS inhibitor | TrxR1 substrate | Sfp inh
O=C(c1cccc(Cl)c1Cl)N(Cc1ccco1)Cc1cccs1 | 79.4µM | x | 12.6µM | x | n | x
OC(COC(c1ccc(F)cc1)c1ccc(F)cc1)CN1CCCC1 (configuration not stated) | n | n | n | n | n | 79µM
CCOC(=O)C1=C(C)OC(=Cc2ccc(OC)cc2)C1=O | x | x | x | n | x | x
COc1ccc(C(=O)NC(=C(Cl)Cl)S(=O)(=O)c2ccc(C)cc2)cc1 | n | n | n | n | n | n
CCOC(=O)c1sc(NC(=O)c2cc(-c3ccccc3C)nc3ccccc23)c(C#N)c1C | n | n | n | u | n | 44.7µM
Cc1nnc(N2CCCC(C(=O)NCc3ccc(OC(C)C)cc3)C2)c2nn(-c3ccccc3)c(C)c12 (configuration not stated) | n | n | n | n | n | 89.1µM
COc1cccc2c(C)nc(Nc3nc(CSc4nnc(C)s4)cc(=O)[nH]3)nc12 | 79µM | n | n | n | n | n
CCOc1ccc(NC(=O)Cn2cc(C(=O)CC)c3ccccc32)cc1 | 79.4µM | n | n | n | n | n
COc1ccc2[nH]c3c(Cl)ncnc3c2c1 | n | n | n | n | n | n
CC(C)Cc1ccc(S(=O)(=O)Nc2ccc3[nH]c(=O)[nH]c3c2)cc1 | n | n | n | n | n | n
CC(C)CN1CCC1(C)C(=O)Nc1cccc(C#N)c1 (configuration not stated) | x | x | x | n | x | x
N#Cc1ccc(-c2csc(NNC(=O)c3ccccc3)n2)cc1 | n | n | n | n | n | n
Cn1nccc1NC(=O)c1nccnc1C(=O)O | n | n | n | n | n | n
Cc1cc(C)c(S(=O)(=O)/N=C2\C=C(Nc3ccc(C(=O)O)cc3)C(=O)c3ccccc32)c(C)c1 | u | n | n | u | n | 50µM
CCC(C)NC(=O)CS(=O)Cc1nc(-c2ccccc2C)oc1C (configuration not stated) | n | n | 7.1µM | n | n | n
NC(=O)NC(=O)C(c1ccccc1)N1CCN(S(=O)(=O)c2ccc(Br)s2)CC1 (configuration not stated) | n | n | n | n | n | x
Cc1ccc(/C=C/C(=O)Nc2nnc(C)s2)o1 | n | n | 28µM | n | n | n
COc1cccc(OC)c1C(=O)Nc1nc2cc3c(cc2s1)OCO3 | n | n | n | n | n | n
CCOC(=O)c1c(C)nc(C)c(C(=O)OCC)c1-c1ccc(O)c(OC)c1 | u | n | n | n | n | 32µM
C/C(CCc1ccc2c(c1)OCO2)=N\NC(=O)c1ccc(C)cc1C | n | n | n | n | n | n
CC(=O)Nc1nc(-c2cccs2)cs1 | n | n | n | n | n | 50µM
CCOc1ccc(-c2nc(S(=O)(=O)c3ccccc3)c(N3CCC(C(N)=O)CC3)o2)cc1 | n | n | 45µM | n | n | n
CCOC(=O)c1c(C)[nH]c(CCC(=O)NCc2ccc(OC)cc2OC)c1C | n | n | n | n | n | x
Cc1ncc(CCl)c2c1OC(C)(C)OC2 | n | n | u | n | n | 45µM
C=CCN(CC=C)CC(O)CN(c1cc([N+](=O)[O-])ccc1OC)S(=O)(=O)c1ccccc1 (configuration not stated) | n | n | n | n | n | 79µM
SMILES | VDR inhibitor | GCN5L2 inh | rTrxR1 inhibitor | GLS inhibitor | TrxR1 substrate | Sfp inh
Cc1cccc(Nc2nc(-c3ccncc3)cs2)c1 | n | n | n | n | n | n
Cc1cccc(NCc2nc(SCC(=O)Nc3ccccc3Br)n[nH]2)c1 | n | n | n | n | n | n
COCc1ccc(C(=O)N2CCCC(CNC(=O)c3ccc(F)cc3)C2)o1 (configuration not stated) | n | n | 35.5µM | n | n | n
COc1cccc(C(=O)N2N=C(c3cccc(OC)c3)CC2(O)C(F)(F)F)c1 (configuration not stated) | n | n | n | n | n | n
N#C/C(=C\c1cccc(Br)c1)C(=O)N1CCCCC1 | 50µM | n | 14µM | n | n | n
CC1CCCCN1CC(=O)Nc1ccc(Oc2ccccc2)cc1 (configuration not stated) | n | n | n | n | n | n
CCOC(=O)c1cccc(NC(c2nnc(-c3ccccc3)o2)c2ccccc2F)c1 (configuration not stated) | n | n | n | n | n | x
Cc1c(Cl)cnc(NC(=O)COC(=O)CCc2nc3ccccc3s2)c1Cl | n | n | n | n | n | n
CC1=C(C(N)=O)C(c2ccccc2[N+](=O)[O-])n2ncnc2N1 (configuration not stated) | 25.1µM | n | n | n | n | 39.8µM
CCN(CC(=O)Nc1c(C(=O)OC)[nH]c2ccc(C)cc12)c1ccc2c(c1)OCO2 | n | n | n | n | n | 44.7µM
Cn1c(=O)c2[nH]c(-c3ccc(S(=O)(=O)O)cc3)nc2n(C)c1=O | n | n | 32µM! | n | n | n
O=c1cc(C(F)(F)F)[nH]c2c(OC(F)(F)F)cccc12 | n | u | n | n | n | n
COc1cc(/C=C(\C#N)C(N)=O)cc(CSc2nc3ccccc3s2)c1O | n | 28.2µM | x | x | x | n
COc1cccc(N2CCN(C(=O)C3Cc4ccccc4N3C(C)=O)CC2)c1 (configuration not stated) | n | n | n | n | n | x
CN1CCN(CCCCOc2ccccc2C=O)CC1 | n | n | n | n | n | 25µM
COc1cccc(OCC(=O)N(Cc2nc(-c3ccc(Cl)cc3)no2)C(C)C)c1 | n | n | n | n | n | n
Cc1ccc(NC(=O)c2cc(N3C(=O)C=CC3=O)ccc2N2CCOCC2)cc1 | 28µM | n | 0.89µM | u | n | 4.5µM
c1ccc(-c2cccc(N3CC4(CCNCC4)C3)c2)cc1 | u | n | x | x | x | n
O=C(CS(=O)(=O)c1ccccc1)Nc1nc(-c2ccc(F)cc2)cs1 | n | n | n | n | n | n
O=C(N/N=C/C1=C(N2CCOCC2)C(=C\c2ccccc2)/CC1)Nc1ccccc1 | n | n | n | n | n | n
O=C(CSc1nc2nccnc2c(=O)n1CCc1c[nH]c2ccccc12)Nc1ccc(F)cc1 | n | n | n | n | n | x
CC(C)C[C@H](NC(=O)[C@@H]1Cc2c([nH]c3ccccc23)C2c3ccccc3C(=O)N21)C(=O)N1CCC[C@@H]1C(=O)O (some centres not stated) | n | n | n | 13µM | n | n
O=C(COC(=O)c1cc(Br)ccc1O)Nc1cc(S(=O)(=O)N2CCCC2)ccc1Cl | n | n | n | n | n | 56µM
Cc1ccc(O)c(C(=O)c2cnn(-c3ccc(S(=O)(=O)N4CCOCC4)cc3[N+](=O)[O-])c2)c1 | n | n | n | n | n | n
N#CCCCS(=O)(=O)c1nnnn1-c1ccc(F)cc1Br | 45µM | x | x | x | x | n
COC(=O)c1cc(NC(=O)c2ccc(-c3ccc(Cl)cc3Cl)o2)cc(C(=O)OC)c1 | n | n | n | n | n | x
